# Laboratory results as given in PubChem BioAssay AID720565 (National Center for Advancing Translational Sciences (NCATS), 2013).
# Where “and” joins values, the source holds several entries; their conditions need not be identical. Equal values may be shown once. Inconclusive results are not listed. Calls of active or inactive are those of the source. Calls come from the whole dose curve; as a rule, active = well fitted activation curve with a large enough effect; inconclusive = small, poorly fitted or top-dose-only effect; inactive = no such curve, though single readings can be large or run the other way.
# Experiment: qHTS for small molecules that induce genotoxicity in ELG1 expressing cells: Confirmatory Assay for Cherry-picked Compounds; note: nearly all actives have a fitted effect of over 35% in size
# Conditions: ELG1-luciferase reporter cells, luminescence, 16 h; series mostly up to 46.1 µM
# Excerpt: Cancer cells divide rapidly compared to normal cells in the body. During cell division, cancer cells need to duplicate their genome by DNA replication. The failure of genome duplication leads to cancer cells' death. Therefore, inhibitors of DNA replication could specifically kill cancer cells. Based on this concept, many chemotherapeutic agents were developed and have been used to treat cancer patients. However, there are a limited number of agents available in the clinical setting, and some of those that do exist have low efficacy and severe side effects. Therefore, if we can find the compounds that effectively block DNA replication either by directly damaging DNA or by inhibiting other cellular mechanisms, the options for cancer treatment will be broadened. We developed a quantitative high-throughput ELG1-luciferase reporter gene assay. Since the level of human ELG1 protein is enhanced in response to genetic stresses, increases in luciferase activity can be used to identify compounds that cause genetic stress. The data herein is the result of the confirmation assay against the cherry picked compounds selected from the primary qHTS (AID 504466). Activation is the desired outcome for this assay. NIH Chemical Genomics Center [NCGC] NIH Molecular Libraries Probe Centers Network [MLPCN] MLPCN Grant: MH092164 Assay Provider: Kyungjae Myung, National Human Genome Research Institute, NIH
# For genotoxicity screening, 2,000 cells/ well (5 uL volume) were dispensed into white, solid-bottom 1536-well plates using a solenoid-based dispenser. Following transfer of 23 nL compound or DMSO vehicle by a pin tool, the plates were incubated 16 hr at 37 C, 5% CO2. Five microliter of ONE-Glo reagent (Promega) was then added to each plate. The assay plates were incubated for 30 min at room temperature followed by quantification of the luciferase activity using the PerkinElmer ViewLux CCD-based plate reader.
# Potency is the fitted concentration of half-maximal effect.
row,SMILES,Potency
1,Cc1cc(C(=O)COC(=O)C2=COCCO2)c(C)n1-c1ccccc1,0.25 µM (active)
2,COc1ccc(-c2coc3cc(O)cc(O)c3c2=O)cc1,9.96 µM (active)
3,Cc1ccccc1NC(=O)CSc1nc2ccccc2o1,inactive
4,Cn1cccc1C(=O)OCC(=O)Nc1sccc1C#N,15.8 µM (active)
5,CCOC(=O)N1CCN(C(=O)CSCC(=O)Nc2nc(-c3ccc(-c4ccccc4)cc3)cs2)CC1,inactive
6,O=C(NOCc1ccccc1)c1ccccc1,8.88 µM (active)
7,COc1cc(/C=C(\C#N)C(=O)Nc2cccc(C(=O)O)c2)ccc1OCc1ccc(Cl)cc1,8.89 µM (active)
8,O=C1CCCC(=NNC(=O)c2cc3ccccc3cc2O)C1,15.8 µM (active)
9,ICC[n+]1csc2ccccc21,14.1 µM (active)
10,Cc1ccc(C(=O)NN=CC(=O)c2ccccc2)c(C)c1,6.28 µM (active)
11,CCOC(=O)c1c(C)[nH]c(C(=O)NNC(=O)c2ccccc2F)c1C,12.5 µM (active)
12,CCOC(=O)N1CCN(C(=O)CSCC(=O)Nc2nc(-c3ccccc3)cs2)CC1,inactive
13,O=c1[nH]c(=O)n([C@@H]2O[C@H](CO)[C@@H](O)[C@H]2O)cc1F,3.97 µM (active)
14,CCc1ccc(OCC(=O)Nc2ccc(-c3nc4ccccc4o3)c(O)c2)cc1,14.1 µM (active)
15,O=C(Nc1ccccn1)c1sc2ccccc2c1Cl,0.223 µM (active)
16,CN(C)c1ccc(C(=O)OCC(=O)c2ccc[nH]2)cc1,14.1 µM (active)
17,Cc1nc2cc(-c3ccccc3)nn2c(N)c1-c1ccccc1,0.629 µM (active)
18,CC(C)C(=O)SCCCCCCC(=O)Nc1nc(-c2ccccc2)cs1,12.5 µM (active)
19,O=C1CCc2cc(NS(=O)(=O)c3ccccc3)cc3c2N1CC3,inactive
20,CC(=O)N1CCc2cc(Br)cc(S(=O)(=O)CCC(=O)Nc3c(C)n(C)n(-c4ccccc4)c3=O)c21,inactive

row,SMILES,Potency
1,O=C(CSc1nnc(-c2csc3c2CCCC3)o1)Nc1ccccc1,575 nM (active) and 561 nM (active)
2,CC(=O)Nc1ccc(/C=C/c2sc3ccccc3[n+]2CCCCI)cc1,22.3 µM (active)
3,CC(=O)Nc1ccc(SCC(=O)c2cc(C)n(Cc3cccs3)c2C)cc1,1.12 µM (active)
4,COc1cccc(CNC(=O)C2CCCN(c3nn4c(=O)cc(C)nc4s3)C2)c1 (stereo not given),inactive
5,Cn1cccc1C(=O)OCC(=O)c1c[nH]c2ccccc12,5.6 µM (active)
6,CCN(CC)S(=O)(=O)c1ccc(N2CCOCC2)c(NC(=O)c2[nH]c(C)c(C(C)=O)c2C)c1,12.5 µM (active)
7,CN(C)c1cccc(C(=O)NNC(=O)CN2C(=O)C3CC=CCC3C2=O)c1 (stereo not given),7.91 µM (active)
8,COc1cccc([C@@H]2Oc3ccc(OC)cc3C(=O)[C@H]2OC(=O)NS(=O)(=O)c2ccc(C)cc2)c1,15.8 µM (active)
9,COc1ccc(S(=O)(=O)Nc2cccc3cccnc23)c([N+](=O)[O-])c1,inactive
10,O=C(COc1ccccc1Cl)Nc1ccc(-c2nc3ccccc3s2)cc1,28.1 µM (active)
11,O=C(/C=C/C#Cc1cccc(NS(=O)(=O)c2ccccc2)c1)NO,3.15 µM (active)
12,COc1cccc(/C=C/C(=O)OCC(=O)c2ccccc2)c1OC,3.53 µM (active)
13,O=c1cc(-c2ccccc2)oc2ccc(Br)cc12,11.2 µM (active)
14,O=C(CSc1nnc(-c2cccnc2)o1)Nc1ccccn1,9.12 µM (active) and 8.89 µM (active)
15,COc1ccccc1/C=C/c1nc2ccccc2o1,3.53 µM (active)
16,N#Cc1ccc(-c2ccc(-c3nc4ccccc4c(=O)[nH]3)o2)cc1,inactive
17,CN(C)c1ccccc1-c1csc(N2CCC(C(N)=O)CC2)n1,1.99 µM (active)
18,O=C(COc1ccccc1F)Nc1ccc(-c2nc3ccccc3s2)cc1,5 µM (active)
19,COCCn1c(C)cc(C(=O)COC(=O)c2cccnc2SC)c1C,2.23 µM (active)
20,O=c1c(-c2ccc(F)cc2)coc2c3c(ccc12)OCCO3,4.45 µM (active)
